Data reported in PubChem BioAssay AID1159580 (chemical genetic matrix, 2015).
In all, about 5,500 compounds went through this assay and about 2,000 (36%) were called active. Not shown: some 18% with an inconclusive outcome. Rule as the data show it: active = normalized growth mostly below about 0.91 (no sharp cut-off); inconclusive = no clear call, values can overlap the other calls; inactive = mostly above about 0.92. This is one part of the list.

Test: chemical genetic growth profiling, strain panel (AID 1159580);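 also: tested at 20 µM; growth read once vehicle control cultures reached saturation at 30 °C; 1 = growth at the plate median or of vehicle wells; lower values mean less growth of the strain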
Conditions: growth OD
[1] = S. cerevisiae deletion strains, locus YAL013W, strain DEP1, hits give low values
[2] = S. cerevisiae deletion strains, locus YBR229C, strain ROT2, hits give low values
[3] = S. cerevisiae deletion strains, locus YDL101C, strain DUN1, hits give low values
[4] = S. cerevisiae deletion strains, locus YDR150W, strain NUM1, hits give low values
[5] = S. cerevisiae deletion strains, locus YEL061C, strain CIN8, hits give low values
[6] = S. cerevisiae deletion strains, locus YGR078C, strain PAC10, hits give low values
[7] = S. cerevisiae deletion strains, locus YHR030C, strain SLT2, hits give low values
[8] = S. cerevisiae deletion strains, locus YHR087W, strain rtc3, hits give low values
[9] = S. cerevisiae deletion strains, locus YJL187C, strain SWE1, hits give low values
[10] = S. cerevisiae deletion strains, locus YJR043C, strain POL32, hits give low values
[11] = S. cerevisiae deletion strains, locus YJR075W, strain HOC1, hits give low values
[12] = S. cerevisiae deletion strains, locus YKL190W, strain CNB1, hits give low values
[13] = S. cerevisiae deletion strains, locus YLR039C, strain RIC1, hits give low values
[14] = S. cerevisiae deletion strains, locus YLR058C, strain SHM2 (second series), hits give low values
[15] = S. cerevisiae deletion strains, locus YLR085C, strain ARP6, hits give low values
[16] = S. cerevisiae deletion strains, locus YLR262C, strain YPT6, hits give low values
[17] = S. cerevisiae deletion strains, locus YML094W, strain GIM5, hits give low values
[18] = S. cerevisiae deletion strains, locus YMR219W, strain ESC1, hits give low values
[19] = S. cerevisiae deletion strains, locus YMR263W, strain SAP30, hits give low values
[20] = S. cerevisiae deletion strains, locus YNL128W, strain TEP1, hits give low values
[21] = S. cerevisiae deletion strains, locus YNL153C, strain GIM3, hits give low values
[22] = S. cerevisiae deletion strains, locus YNL298W, strain CLA4 (second series), hits give low values
[23] = S. cerevisiae deletion strains, locus YNL322C, strain KRE1, hits give low values
[24] = S. cerevisiae deletion strains, locus YNR030W, strain Alg12, hits give low values
[25] = S. cerevisiae deletion strains, locus YPL055C, strain LGE1, hits give low values
[26] = S. cerevisiae deletion strains, locus YPL241C, strain CIN2, hits give low values
[27] = S. cerevisiae deletion strains, locus YPR135W, strain CTF4, hits give low values

Measured: normalized growth

Nc1ccccc1C(=O)NCCc1ccc(Cl)cc1
inactive: [1] 0.979 | [2] 0.949 | [3] 0.987 | S. cerevisiae deletion strains, locus YDL134C, strain PPH21, hits give low values 0.949 | [4] 0.916 | [5] 0.956 | [6] 0.97 | [7] 0.773 | [8] 0.927 | [10] 0.964 | [12] 0.947 | [13] 0.969 | [14] 0.961 | [15] 0.832 | [16] 0.908 | [17] 0.938 | [18] 0.962 | [19] 0.997 | [20] 0.993 | [21] 0.974 | [22] 0.939 | [23] 0.963 | [24] 0.942 | [25] 1.08 | [26] 0.902 | [27] 0.767
active: [9] 0.928 | [11] 0.888

COc1ccc(CCNC(=O)c2ccccc2Cl)cc1OC
inactive: [1] 0.993 | [2] 0.987 | [3] 1 | [4] 0.991 | [5] 0.968 | [6] 1 | S. cerevisiae deletion strains, locus YGR229C, strain SMI1, hits give low values 0.988 | [7] 1.01 | [8] 0.97 | [9] 0.984 | [10] 1 | [11] 0.994 | [12] 0.997 | [13] 1.03 | [14] 1 | [15] 0.973 | [16] 1.02 | [17] 0.993 | [18] 0.981 | [19] 0.993 | [20] 0.983 | [21] 0.988 | [22] 1.01 | [23] 1.01 | [24] 1.03 | [25] 0.976 | [26] 1.02 | [27] 1.06 | S. cerevisiae strains, strain wild type, hits give low values 1.01
